The source of these data is PubChem BioAssay.

Molecules are shown by their SMILES. “And” between values parts separate entries of the source, which are not always exact repeats. Identical values can stand only once. The source made the active and inactive calls. Rule as the data show it, unless noted: active = nuclear beta-catenin stimulation mostly above about 4.2% (no sharp cut-off); inactive = mostly below about 10%.

Assay [1] can be described thus: compounds altering Cy5-DNA-NS3h complex signal – biochemical, LOPAC1280, artefact control for HCV NS3 helicase inhibitor project (AID 687037; call rule not given here). To be noted: Cy5-DNA-NS3h complex fluorescence interference counterscreen.
A short description of assay [2]: Wnt pathway potentiators raising nuclear beta-catenin – imaging, WNT3A-conditioned medium, mouse C2C12, NPC library, primary screen (AID 1117326). To be noted: stronger effect = higher value.
The nature of assay [3]: stimulators of insulin release from INS-1E, primary screen, cell-based, 5 mM glucose, NPC library (AID 1117329;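 active = compound raises insulin release from rat beta cells at 5 mM glucose, no numeric limit stated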). The following applies: rat INS-1E insulin secretion, at 10 µM, stronger effect = higher value.
Assay [4] is described as follows: GLP1 release stimulators, primary, NCI-H716, NPC library (AID 1117341;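 active = compound raises GLP1 secretion from the human gut endocrine cells, with no numeric limit stated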). To be noted: NCI-H716 cells, at 10 µM, stronger effect = higher value.
Assay [5] can be described thus: viability loss with induced miR-34 in A549 – imaging, A549 dox-inducible miR-34, nuclei and caspase counts, primary screen (AID 1347080;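 active = compounds whose cell count with miR-34 switched on is under 0.7 times the count with it off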). The following applies: A549 miR-34 inducible, Hoechst nuclei count, 48 h.
A short description of assay [6]: blockers of cellular phospholipid synthesis – cell-based, LOPAC library, screen 4, primary screen (AID 1347384; call rule not given here). The following applies: animal cells, phospholipid biosynthesis inhibition screen; at 10 µM.
Assay [7] can be described thus: MELAS cybrid and Rieske KO viability enhancers – cell-based, MELAS cybrids, Rieske KO mouse fibroblasts, CellTiter-Glo, primary screen (AID 1508586;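 active = mean z-score across replicates of 1.96 or higher in either the MELAS or the Rieske mutant cell line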;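 also: z relative to plate mean and SD of compound and empty wells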). To be noted: low glucose. (In general: In ATP-based viability assays light output follows the ATP content of the culture.)
A short description of assay [8]: galactose survival enhancers in mitochondrial complex I cybrids – cell-based, galactose medium, ATP luminescence, primary screen (AID 1645843;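 active = z-score of at least 1.8 in each of two replicates, scored against plate mean and spread of sample wells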;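 also: positive z means more ATP and so rescue of galactose-driven cybrid death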). The following applies: complex I mutant cybrid cells, 72 h, stronger effect = higher value.
Assay [9] has as its target 6-phosphogluconate dehydrogenase, decarboxylating (Homo sapiens) (UniProt P52209). The assay is described as follows: inhibition of human phosphogluconate dehydrogenase – biochemical, recombinant enzyme, NADPH absorbance, primary screen (AID 1159550;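 active = at least 20% inhibition of 6-phosphogluconate dehydrogenase activity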). The following applies: recombinant 6PGD, NADPH absorbance 341 nm; at 10 µM; stronger effect = higher value.
The target in assay [10] is NAD(+) hydrolase SARM1 (Homo sapiens) (UniProt Q6SZW1). As to the kind of experiment: blocking NAD cleavage by SARM1 SAM-TIR – cell lysate, NAD-Glo luminescence (AID 1508614;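 active = compound whose remaining NAD level is above about 45 nM, limit read from the data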;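 also: higher remaining NAD means stronger inhibition of SARM1 NADase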). To be noted: SAM-TIR HEK293T lysate NADase, at 1 µM, stronger effect = higher value.
The nature of assay [11]: growth inhibition of GSK3B-pretreated HCT116 cells – cell-based, CellTiter-Glo, 0.2 to 20 µM (AID 1117336;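 active = compounds lowering colon cancer cell viability after pretreatment blocking the GSK3B kinase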). To be noted: HCT116 viability after GSK3B inhibitor, at 20 µM, stronger effect = higher value.
Assay [12] can be described thus: inhibition of endothelial tube formation, primary screen, imaging, VEGF stimulated, CD31 staining, tube area, NPC library (AID 1117340;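 active = compound that reduces growth-factor-driven endothelial tube area in a mixed cell culture, no cutoff stated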). To be noted: VEGF-stimulated ADSC/ECFC co-culture, at 10 µM, stronger effect = higher value.
The nature of assay [13]: HCT116 colon cancer cell growth inhibition, primary screen, CellTiter-Glo luminescence, NPC library (AID 1117342;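 active = compounds that lower survival of HCT116 colon cancer cells in the luminescence readout, no numeric limit stated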). To be noted: at 20 µM (top of the series).
Assay [14] can be described thus: reduced SW480 viability measured with CellTiter-Glo, NPC library, primary (AID 1117343;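 active = compounds that lower viability of the colon cancer cells in the luminescence readout, with no numeric limit stated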). To be noted: CellTiter-Glo luminescence; at 20 µM (top of the series) unless noted.
The nature of assay [15]: NPC library primary testing for decreased DLD-1 cell viability via CellTiter-Glo (AID 1117346;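 active = compounds that lower survival of DLD-1 colon cancer cells in the luminescence readout, no cutoff given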). To be noted: DLD-1 viability, CellTiter-Glo luminescence; at 20 µM (top of the series).
Assay [16] can be described thus: EMT-state selective cytotoxicity in co-culture – imaging, PC-3E GFP, TEM4-18 mCherry, primary screen (AID 1345086;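 active = compounds killing one labelled cell type while sparing the other, by normalised counts and ratio limits, not self-fluorescent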;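 also: cells exposed to compound for 72 h before imaging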;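 as to red/green cell ratio (normalised): normalised mesenchymal count divided by normalised epithelial count so high means epithelial killing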). To be noted: PC-3E GFP / TEM4-18 mCherry co-culture, imaging cell counts, at 1 µM.
Setting [17] is: stronger effect = lower value, cell number ratio, induced over uninduced.
Setting [18] is: measured here: relative caspase fold change +Dox/-Dox.
[19] abbreviates: measured here: total cells with miR-34 induction, stronger effect = lower value.
[20] abbreviates: measured here: total cells without miR-34 induction.
[21] abbreviates: MELAS cybrid survival, CellTiter-Glo 48 h, stronger effect = higher value.
Setting [22] is: Rieske KO mouse fibroblast survival, CellTiter-Glo 72 h.

Chain of 6-phosphogluconate dehydrogenase, decarboxylating (Homo sapiens) (P52209 whole entry, looked up): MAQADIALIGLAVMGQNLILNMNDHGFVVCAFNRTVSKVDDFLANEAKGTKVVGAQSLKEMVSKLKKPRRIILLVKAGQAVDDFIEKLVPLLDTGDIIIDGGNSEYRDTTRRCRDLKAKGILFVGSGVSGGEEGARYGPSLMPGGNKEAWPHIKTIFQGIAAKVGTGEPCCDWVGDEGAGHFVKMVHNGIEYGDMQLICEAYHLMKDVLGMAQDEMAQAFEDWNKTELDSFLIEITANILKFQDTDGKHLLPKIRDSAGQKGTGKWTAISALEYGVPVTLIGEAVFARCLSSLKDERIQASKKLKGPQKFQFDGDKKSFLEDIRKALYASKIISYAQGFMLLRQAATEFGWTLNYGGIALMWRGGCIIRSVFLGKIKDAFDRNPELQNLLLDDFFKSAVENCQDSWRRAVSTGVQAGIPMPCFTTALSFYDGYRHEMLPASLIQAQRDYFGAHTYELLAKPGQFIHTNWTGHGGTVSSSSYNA
Chain of NAD(+) hydrolase SARM1 (Homo sapiens) (Q6SZW1 whole entry, looked up): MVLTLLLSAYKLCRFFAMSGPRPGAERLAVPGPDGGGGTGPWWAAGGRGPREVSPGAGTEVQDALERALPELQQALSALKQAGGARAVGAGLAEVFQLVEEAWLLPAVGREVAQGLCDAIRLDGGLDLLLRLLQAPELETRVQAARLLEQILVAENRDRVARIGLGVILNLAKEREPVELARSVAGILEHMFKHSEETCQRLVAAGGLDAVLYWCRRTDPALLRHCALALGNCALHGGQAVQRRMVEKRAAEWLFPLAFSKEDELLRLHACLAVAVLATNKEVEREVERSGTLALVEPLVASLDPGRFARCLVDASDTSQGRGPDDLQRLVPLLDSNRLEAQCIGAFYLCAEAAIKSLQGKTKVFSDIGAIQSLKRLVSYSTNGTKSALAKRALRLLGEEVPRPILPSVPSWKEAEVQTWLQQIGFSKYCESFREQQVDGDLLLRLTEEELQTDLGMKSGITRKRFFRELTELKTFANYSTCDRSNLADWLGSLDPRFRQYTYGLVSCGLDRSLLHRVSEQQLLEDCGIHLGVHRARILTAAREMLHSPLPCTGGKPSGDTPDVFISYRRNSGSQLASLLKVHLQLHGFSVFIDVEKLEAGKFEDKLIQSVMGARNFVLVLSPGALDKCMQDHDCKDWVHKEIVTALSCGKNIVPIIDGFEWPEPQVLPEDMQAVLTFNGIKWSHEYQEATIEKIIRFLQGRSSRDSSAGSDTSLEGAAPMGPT

As to `O=C(CCCN1CCC(O)(c2cccc(C(F)(F)F)c2)CC1)c1ccc(F)cc1`, the fluorescence ratio (interference) in assay [1] is 1 (inactive). Further, the nuclear beta-catenin stimulation in assay [2] (at 10 µM) is 14.8% (inactive); in [2] (stimulation, at 2 µM) it was -1.1%. The insulin secretion stimulation in assay [3] is -0.35% (inactive). The GLP1 secretion stimulation in assay [4] was 5.6% (inactive). Moreover, the fold change in [5] (setting [17]) is 1.01 (inactive) and 0.873 (inactive); in assay [5] (setting [18]), 0.77 and 1.63. Moreover, the cell count in assay [5] (setting [19]) is 10300 and 9050; in assay [5] (setting [20]), 10200 and 10400. Also, the compound was classed as inactive in assay [6]. Moreover, the z-score is -0.508 (inactive) in assay [7] (setting [21]); -1.07 in assay [7] (setting [22]); -1 (inactive) and -0.885 (inactive) in assay [8].

As to `Cc1c(C)c2c(c(C)c1O)CC[C@@](C)(CCC[C@H](C)CCC[C@H](C)CCCC(C)C)O2`, the nuclear beta-catenin stimulation in [2] (at 10 µM) is 0.1% (inactive); in assay [2] (stimulation, at 2 µM) it was 0.4%. For the same compound, the insulin secretion stimulation in assay [3] was 1% (inactive). In addition, the GLP1 secretion stimulation in assay [4] was 4.7% (inactive). In addition, the inhibition in assay [9] is -20.7% (inactive). Further, the fold change is 0.864 (inactive) in [5] (setting [17]) and 1.16 in [5] (setting [18]). Besides, the cell count in assay [5] (setting [19]) was 7550; in assay [5] (setting [20]) it was 8740. For the same compound, in [10], the remaining NAD is 10 nM (inactive).

As for `Cc1cc(O)c2c(O)c3c(O)cccc3cc2c1`, the nuclear beta-catenin stimulation was 6.3% (inactive) in assay [2] (at 10 µM) and 4.6% in assay [2] (stimulation, at 2 µM). In addition, the viability decrease in assay [11] is 97% (active). Besides, the tube area decrease in [12] was 67.8% (active). Moreover, the inhibition of viability in assay [13] is 90.6% (active). Besides, the viability decrease (inhibition) was 95.1% (active) in assay [14] and 95.3% (active) in assay [15].

Regarding `CCC=CCC=CCC=CCCCCCCCC(=O)O`, the nuclear beta-catenin stimulation in assay [2] (at 10 µM) was -0.2% (inactive); in assay [2] (stimulation, at 2 µM), 0%. For the same compound, the insulin secretion stimulation in assay [3] was 2.65% (inactive). In [4], the GLP1 secretion stimulation was 12.4% (inactive).

Take `Cc1ccc(O)cc1`: the nuclear beta-catenin stimulation in assay [2] (at 10 µM) was 0.9% (inactive); in assay [2] (stimulation, at 2 µM), 13.3%. Further, in [11], the viability decrease is 4.4% (inactive). Also, in assay [12], the tube area decrease was -11.8% (inactive). Besides, the inhibition of viability in assay [13] was 13.6% (inactive). Besides, the viability decrease (inhibition) was -6.4% (inactive) in [14] and -0.4% (inactive) in assay [15]. For the same compound, the inhibition in assay [9] is -1.83% (inactive). Further, the red/green cell ratio (normalised) in assay [16] (actives lie on both sides, counts scaled to control wells, 1 = unselective) is 1.31 (inactive). Moreover, the normalised cell number turned out to be 1.05 in [16] (measured here: epithelial PC-3E GFP cell survival) and 1.37 in assay [16] (measured here: mesenchymal TEM4-18 mCherry cell survival). Moreover, the values for the fold change in assay [5] (setting [17]) and in assay [5] (setting [18]) were 0.843 (inactive) and 3.01, respectively. For the same compound, the cell count in [5] (setting [19]) was found to be 10700; in assay [5] (setting [20]), 12700.

Take `NC1=NCC2c3ccccc3Cc3ccccc3N12` (stereo unspecified): in [1], the fluorescence ratio (interference) is 1 (inactive). For the same compound, the nuclear beta-catenin stimulation in [2] (at 10 µM) was -0.3% (inactive); in assay [2] (stimulation, at 2 µM) it was -1%. Further, the insulin secretion stimulation in assay [3] is 12.5% (inactive). The GLP1 secretion stimulation in assay [4] is 4.4% (inactive). Further, the fold change in assay [5] (setting [17]) was 0.943 (inactive) and 0.763 (inactive); in assay [5] (setting [18]), 0.904 and 1. Also, the cell count was 9270 and 7910 in [5] (setting [19]); 9840 and 10400 in assay [5] (setting [20]). The compound was classed as inactive in assay [6]. Besides, the z-score in assay [7] (setting [21]) was -0.3 (inactive); in assay [7] (setting [22]), -0.211; in [8], -0.265 (inactive).

With `O=C(OCCO)c1ccccc1O`, the nuclear beta-catenin stimulation is 0.5% (inactive) in assay [2] (at 10 µM) and -2.3% in [2] (stimulation, at 2 µM). Further, in [3], the insulin secretion stimulation is 0.25% (inactive). In addition, in assay [4], the GLP1 secretion stimulation was -2.5% (inactive).

In general, inhibition refers to the drop in the measured response relative to a control, in per cent.
